Targets with a hit are over-represented here; the source holds about 8,800 in all. About 0.5% of all pairs of compound and target were hits.
Columns and labels:
Experiment in all cases: log2 fold change, soluble protein after heating vs DMSO (PISA); higher = thermal stabilisation; K562 lysate, 10 uM; active = over 0.2 and 3.5 SD of the protein, either way, in both replicates (recomputed)
erlotinib = compound: C#Cc1cccc(Nc2ncnc3cc(OCCOC)c(OCCOC)cc23)c1 [erlotinib]
Procedure, shortened: (§1)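 To prepare the extract, K562 pellets were dounce-homogenised in PBS pH 7.4 with 1 mM MgCl2, giving crude material at 1 mg/mL protein. This was treated with 10 μM compound for 30 min, then heated in aliquots for 3 min over 48°C-58°C before pooling and addition of NP-40 to 0.5% at 4°C. Centrifugation at 21,000xg for 90 min left soluble protein in the supernatant, which TMTpro 16plex LC-MS/MS quantified with equalised channel sums. Results are log-two fold changes in thermal stability compared with solvent controls, from duplicates.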

[1] = compound: C/C(=N\NC(=O)C1=CC(=CC=C1)S(=O)(=O)N2CCOCC2)/C3=C(C=CC(=C3)Cl)O
Procedure, shortened: as §1

[2] = compound: C1=CC(=CC=C1C2=NC3=C(N2)C=C(C=C3)C(=O)N)OC4=CC=C(C=C4)Cl
Procedure, shortened: as §1

[3] = compound: C1=CC2=C(C=CC(=C2)/C=C\3/C(=O)NC(=NCC4=CC=CS4)S3)N=C1
Procedure, shortened: as §1

[4] = compound: C1=CC2=NC=CN=C2C=C1/C=C/3\C(=O)NC(=O)S3
Procedure, shortened: as §1

[5] = compound: C1=CC=C(C=C1)C2=NC(=C(N2)C3=CC=NC=C3)C4=CC(=C(C=C4)Cl)O
Procedure, shortened: as §1

[6] = compound: C1=CC=C2C(=C1)C3=NNC4=CC=CC(=C43)C2=O
Procedure, shortened: as §1

[7] = compound: C1CCN(C1)C(=O)NC2=CC=CC(=C2)NC3=NC=C(C(=N3)NCCC4=CN=CN4)Br
Procedure, shortened: as §1

[8] = compound: C1CN(CCC1(CC2=CC=C(C=C2)Cl)N)C3=NC=NC4=C3C=CN4
Procedure, shortened: as §1

IRAK-1-4 Inhibitor I = compound: C1COCCN1CCN2C3=CC=CC=C3N=C2NC(=O)C4=CC(=CC=C4)[N+](=O)[O-] [IRAK-1-4 Inhibitor I]
Procedure, shortened: as §1

Measured: log2 fold change

FLT4 (UniProt P35916)
inactive: erlotinib 0.047 | [1] 0.036 | [2] 0.038 | [3] 0.039 | [4] 0.075 | [5] 0.046 | [6] 0.044 | [7] -0.097 | [8] 0.087 | IRAK-1-4 Inhibitor I -0.029

FASTKD2 (UniProt Q9NYY8)
inactive: erlotinib 0.028 | [1] 0.041 | [2] -0.005 | [3] 0.03 | [4] 0.019 | [5] -0.007 | [6] -0.018 | [7] 0.013 | [8] 0.002 | IRAK-1-4 Inhibitor I 0.016

FKBP8 isoform 2 (UniProt Q14318)
inactive: erlotinib -0.011 | [1] 0.041 | [2] 0.012 | [3] 0.002 | [4] -0.005 | [5] 0.01 | [6] 0 | [7] -0.054 | [8] 0.001 | IRAK-1-4 Inhibitor I 0.008

FYB1 isoform 3 (UniProt O15117)
inactive: erlotinib -0.019 | [1] -0.043 | [2] -0.003 | [3] -0.073 | [4] 0.009 | [5] 0.015 | [6] -0.025 | [7] -0.012 | [8] 0.028 | IRAK-1-4 Inhibitor I 0.024

FBXO22 (UniProt Q8NEZ5)
inactive: erlotinib 0.042 | [1] -0.022 | [2] 0.048 | [3] 0.016 | [4] 0.02 | [5] -0.002 | [6] -0.01 | [7] 0.029 | [8] 0.049 | IRAK-1-4 Inhibitor I 0.007

EXOC1 (UniProt Q9NV70)
Chain of UniProt Q9NV70 (Q9NV70 whole entry, looked up): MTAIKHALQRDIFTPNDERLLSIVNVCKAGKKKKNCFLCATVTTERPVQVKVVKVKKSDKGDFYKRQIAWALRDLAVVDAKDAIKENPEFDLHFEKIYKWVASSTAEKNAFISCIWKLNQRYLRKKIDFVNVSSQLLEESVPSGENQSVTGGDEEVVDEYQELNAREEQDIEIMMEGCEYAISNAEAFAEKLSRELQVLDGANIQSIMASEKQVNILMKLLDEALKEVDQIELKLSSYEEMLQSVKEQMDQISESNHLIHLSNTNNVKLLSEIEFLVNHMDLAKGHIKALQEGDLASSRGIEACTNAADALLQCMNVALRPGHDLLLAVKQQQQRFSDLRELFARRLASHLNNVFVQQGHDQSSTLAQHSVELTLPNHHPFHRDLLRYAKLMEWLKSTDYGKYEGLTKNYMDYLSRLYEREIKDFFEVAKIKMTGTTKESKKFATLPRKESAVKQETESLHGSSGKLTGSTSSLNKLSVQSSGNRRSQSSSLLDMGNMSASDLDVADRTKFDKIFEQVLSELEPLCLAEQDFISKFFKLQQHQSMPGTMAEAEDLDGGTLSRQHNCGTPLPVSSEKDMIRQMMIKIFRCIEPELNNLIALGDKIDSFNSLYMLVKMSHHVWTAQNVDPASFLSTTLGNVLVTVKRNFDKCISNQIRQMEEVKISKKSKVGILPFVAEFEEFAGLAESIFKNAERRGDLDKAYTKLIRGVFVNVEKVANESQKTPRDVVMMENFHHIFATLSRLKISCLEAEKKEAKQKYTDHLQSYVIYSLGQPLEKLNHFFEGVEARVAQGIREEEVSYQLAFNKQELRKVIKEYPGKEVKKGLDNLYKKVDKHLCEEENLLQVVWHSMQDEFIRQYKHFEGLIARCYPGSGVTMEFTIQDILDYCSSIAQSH
inactive: erlotinib 0.05 | [1] -0.005 | [2] -0.047 | [3] -0.009 | [4] 0.074 | [5] -0.035 | [6] -0.043 | [7] 0.014 | [8] -0.016 | IRAK-1-4 Inhibitor I -0.011

ENO2 (UniProt P09104)
Chain of UniProt P09104 (P09104 whole entry, looked up): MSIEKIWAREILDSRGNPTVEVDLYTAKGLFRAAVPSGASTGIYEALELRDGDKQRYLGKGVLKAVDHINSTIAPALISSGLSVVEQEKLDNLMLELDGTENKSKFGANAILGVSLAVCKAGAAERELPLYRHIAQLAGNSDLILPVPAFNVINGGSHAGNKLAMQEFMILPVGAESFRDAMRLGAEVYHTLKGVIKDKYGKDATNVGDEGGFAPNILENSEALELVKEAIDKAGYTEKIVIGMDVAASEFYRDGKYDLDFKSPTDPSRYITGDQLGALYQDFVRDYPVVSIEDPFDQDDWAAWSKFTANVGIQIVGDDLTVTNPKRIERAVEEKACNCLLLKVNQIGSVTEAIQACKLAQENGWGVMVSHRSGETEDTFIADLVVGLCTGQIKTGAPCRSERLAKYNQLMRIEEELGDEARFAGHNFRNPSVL
inactive: erlotinib 0.013 | [1] 0.013 | [2] 0.03 | [3] -0.037 | [4] 0.056 | [5] -0.091 | [6] 0.024 | [7] 0.005 | [8] -0.02 | IRAK-1-4 Inhibitor I -0.036

FREM2 (UniProt Q5SZK8)
inactive: erlotinib 0.015 | [1] -0.095 | [2] -0.109 | [3] -0.065 | [4] 0.047 | [5] 0.008 | [6] -0.051 | [7] -0.02 | [8] -0.021 | IRAK-1-4 Inhibitor I 0.009

ECI2 (UniProt O75521)
inactive: erlotinib 0.032 | [1] 0.01 | [2] 0.024 | [3] -0.011 | [4] 0.022 | [5] -0.019 | [6] -0.111 | [7] -0.03 | [8] 0.045 | IRAK-1-4 Inhibitor I 0.054

ESYT2 (UniProt H7BXI1)
inactive: erlotinib -0.056 | [1] 0.037 | [2] -0.017 | [3] 0.042 | [4] -0.025 | [5] -0.022 | [6] -0.076 | [7] -0.005 | [8] -0.008 | IRAK-1-4 Inhibitor I 0.019

FASTKD5 (UniProt Q7L8L6)
inactive: erlotinib 0.061 | [1] 0.019 | [2] -0.054 | [3] 0.023 | [4] 0.013 | [5] -0.014 | [6] -0.066 | [7] -0.047 | [8] 0.013 | IRAK-1-4 Inhibitor I -0.019

DTWD1 (UniProt Q8N5C7)
inactive: erlotinib 0.01 | [1] 0.082 | [2] -0.039 | [3] -0.004 | [4] -0.048 | [5] -0.025 | [6] 0.039 | [7] 0.01 | [8] 0.047 | IRAK-1-4 Inhibitor I -0.01

FTSJ3 (UniProt Q8IY81)
inactive: erlotinib 0.064 | [1] -0.157 | [2] 0.002 | [3] -0.014 | [4] -0.028 | [5] 0.025 | [6] 0.065 | [7] 0.012 | [8] 0.022 | IRAK-1-4 Inhibitor I -0.018

DSN1 (UniProt Q9H410)
inactive: erlotinib -0.021 | [1] 0.03 | [2] 0.037 | [3] 0.014 | [4] 0.01 | [5] -0.025 | [6] 0.032 | [7] -0.034 | [8] -0.024 | IRAK-1-4 Inhibitor I 0.002

EED, A0A5F9ZI63
inactive: erlotinib 0.019 | [1] 0.042 | [2] -0.033 | [3] 0.017 | [4] -0.019 | [5] -0.012 | [6] 0.003 | [7] 0.003 | [8] 0.023 | IRAK-1-4 Inhibitor I 0.021

FPGT (UniProt O14772)
Chain of UniProt O14772 (O14772 whole entry, looked up): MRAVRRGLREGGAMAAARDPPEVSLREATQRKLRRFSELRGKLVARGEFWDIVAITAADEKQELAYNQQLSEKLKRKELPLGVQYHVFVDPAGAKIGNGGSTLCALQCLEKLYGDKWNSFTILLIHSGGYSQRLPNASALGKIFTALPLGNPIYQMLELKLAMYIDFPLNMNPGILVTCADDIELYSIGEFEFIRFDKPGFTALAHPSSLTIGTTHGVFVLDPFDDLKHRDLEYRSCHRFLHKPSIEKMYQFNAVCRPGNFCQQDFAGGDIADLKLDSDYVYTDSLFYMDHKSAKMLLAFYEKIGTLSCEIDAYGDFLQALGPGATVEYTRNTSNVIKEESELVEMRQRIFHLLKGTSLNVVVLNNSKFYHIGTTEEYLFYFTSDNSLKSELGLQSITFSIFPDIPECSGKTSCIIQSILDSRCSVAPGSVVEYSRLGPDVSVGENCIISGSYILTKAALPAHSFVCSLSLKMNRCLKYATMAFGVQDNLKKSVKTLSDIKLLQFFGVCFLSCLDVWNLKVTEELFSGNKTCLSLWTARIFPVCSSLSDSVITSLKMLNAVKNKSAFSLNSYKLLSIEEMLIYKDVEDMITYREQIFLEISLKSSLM
inactive: erlotinib 0.031 | [1] -0.005 | [2] -0.003 | [3] 0.011 | [4] 0.023 | [5] -0.002 | [6] -0.108 | [7] 0.006 | [8] -0.013 | IRAK-1-4 Inhibitor I 0.023

EXOC2 (UniProt Q96KP1)
inactive: erlotinib 0.011 | [1] -0.008 | [2] -0.028 | [3] 0.049 | [4] -0.008 | [5] -0.001 | [6] -0.042 | [7] -0.018 | [8] 0.016 | IRAK-1-4 Inhibitor I 0.009

FBXO30 (UniProt Q8TB52)
inactive: erlotinib 0.006 | [1] -0.064 | [2] -0.031 | [3] 0.014 | [4] -0.038 | [5] -0.008 | [6] 0.042 | [7] -0.014 | [8] -0.007 | IRAK-1-4 Inhibitor I -0.018

ELAVL1 isoform 2 (UniProt Q15717)
inactive: erlotinib 0.047 | [1] 0.008 | [2] 0.019 | [3] 0.025 | [4] -0.017 | [5] 0.001 | [6] -0.069 | [7] -0.027 | [8] 0.036 | IRAK-1-4 Inhibitor I -0.051

GALNT2 (UniProt Q10471)
inactive: erlotinib -0.028 | [1] 0.005 | [2] -0.098 | [3] 0.054 | [4] -0.004 | [5] -0.04 | [6] -0.056 | [7] -0.045 | [8] 0.002 | IRAK-1-4 Inhibitor I -0.012

FAM98A (UniProt Q8NCA5)
inactive: erlotinib -0.004 | [1] -0.026 | [2] 0.028 | [3] -0.048 | [4] -0.02 | [5] 0.01 | [6] 0.014 | [7] -0.05 | [8] -0.017 | IRAK-1-4 Inhibitor I -0.04

FDFT1 (UniProt P37268)
Chain of UniProt P37268 (P37268 whole entry, looked up): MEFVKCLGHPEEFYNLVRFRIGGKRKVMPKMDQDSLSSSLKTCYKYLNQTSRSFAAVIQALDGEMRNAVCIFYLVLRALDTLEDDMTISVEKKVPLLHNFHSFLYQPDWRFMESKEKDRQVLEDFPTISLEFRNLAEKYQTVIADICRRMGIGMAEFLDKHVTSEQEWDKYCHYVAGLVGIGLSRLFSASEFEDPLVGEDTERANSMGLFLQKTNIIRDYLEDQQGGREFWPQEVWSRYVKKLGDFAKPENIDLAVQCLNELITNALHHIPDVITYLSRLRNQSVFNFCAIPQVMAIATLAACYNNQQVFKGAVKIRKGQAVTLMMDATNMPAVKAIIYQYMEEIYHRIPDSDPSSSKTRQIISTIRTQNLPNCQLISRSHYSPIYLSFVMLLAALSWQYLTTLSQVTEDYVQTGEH
inactive: erlotinib -0.002 | [1] -0.072 | [2] -0.038 | [3] 0.176 | [4] 0.001 | [5] 0.211 | [6] 0.115 | [7] 0.005 | [8] 0.024 | IRAK-1-4 Inhibitor I -0.014

EIF2AK1 (UniProt Q9BQI3)
inactive: erlotinib -0.016 | [1] 0.087 | [2] 0.017 | [3] -0.02 | [4] 0.029 | [5] -0.027 | [6] -0.016 | [7] -0.02 | [8] -0.006 | IRAK-1-4 Inhibitor I -0.01

FNTB (UniProt P49356)
inactive: erlotinib -0.03 | [1] -0.038 | [2] 0.011 | [3] 0.013 | [4] -0.034 | [5] -0.005 | [6] -0.02 | [7] 0.028 | [8] -0.022 | IRAK-1-4 Inhibitor I -0.006

GDPD1 (UniProt Q8N9F7)
Chain of UniProt Q8N9F7 (Q8N9F7 whole entry, looked up): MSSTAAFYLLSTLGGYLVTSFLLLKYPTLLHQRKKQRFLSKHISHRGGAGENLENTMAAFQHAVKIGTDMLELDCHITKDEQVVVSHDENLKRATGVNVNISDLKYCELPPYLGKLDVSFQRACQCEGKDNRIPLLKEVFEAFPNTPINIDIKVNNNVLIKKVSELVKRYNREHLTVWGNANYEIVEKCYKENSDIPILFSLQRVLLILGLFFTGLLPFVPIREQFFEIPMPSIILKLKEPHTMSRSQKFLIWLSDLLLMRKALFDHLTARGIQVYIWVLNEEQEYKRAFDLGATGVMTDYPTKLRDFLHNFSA
inactive: erlotinib -0.037 | [1] 0.248 | [2] -0.112 | [3] 0.001 | [4] -0.041 | [5] 0.011 | [6] -0.024 | [7] 0.032 | [8] 0.086 | IRAK-1-4 Inhibitor I 0.038

EIF2B5 (UniProt Q13144)
inactive: erlotinib 0.015 | [1] -0.052 | [2] -0.017 | [3] 0.011 | [4] 0.03 | [5] -0.011 | [6] -0.054 | [7] 0.006 | [8] 0.007 | IRAK-1-4 Inhibitor I 0.027

FBXO38 (UniProt Q6PIJ6)
Chain of UniProt Q6PIJ6 (Q6PIJ6 whole entry, looked up): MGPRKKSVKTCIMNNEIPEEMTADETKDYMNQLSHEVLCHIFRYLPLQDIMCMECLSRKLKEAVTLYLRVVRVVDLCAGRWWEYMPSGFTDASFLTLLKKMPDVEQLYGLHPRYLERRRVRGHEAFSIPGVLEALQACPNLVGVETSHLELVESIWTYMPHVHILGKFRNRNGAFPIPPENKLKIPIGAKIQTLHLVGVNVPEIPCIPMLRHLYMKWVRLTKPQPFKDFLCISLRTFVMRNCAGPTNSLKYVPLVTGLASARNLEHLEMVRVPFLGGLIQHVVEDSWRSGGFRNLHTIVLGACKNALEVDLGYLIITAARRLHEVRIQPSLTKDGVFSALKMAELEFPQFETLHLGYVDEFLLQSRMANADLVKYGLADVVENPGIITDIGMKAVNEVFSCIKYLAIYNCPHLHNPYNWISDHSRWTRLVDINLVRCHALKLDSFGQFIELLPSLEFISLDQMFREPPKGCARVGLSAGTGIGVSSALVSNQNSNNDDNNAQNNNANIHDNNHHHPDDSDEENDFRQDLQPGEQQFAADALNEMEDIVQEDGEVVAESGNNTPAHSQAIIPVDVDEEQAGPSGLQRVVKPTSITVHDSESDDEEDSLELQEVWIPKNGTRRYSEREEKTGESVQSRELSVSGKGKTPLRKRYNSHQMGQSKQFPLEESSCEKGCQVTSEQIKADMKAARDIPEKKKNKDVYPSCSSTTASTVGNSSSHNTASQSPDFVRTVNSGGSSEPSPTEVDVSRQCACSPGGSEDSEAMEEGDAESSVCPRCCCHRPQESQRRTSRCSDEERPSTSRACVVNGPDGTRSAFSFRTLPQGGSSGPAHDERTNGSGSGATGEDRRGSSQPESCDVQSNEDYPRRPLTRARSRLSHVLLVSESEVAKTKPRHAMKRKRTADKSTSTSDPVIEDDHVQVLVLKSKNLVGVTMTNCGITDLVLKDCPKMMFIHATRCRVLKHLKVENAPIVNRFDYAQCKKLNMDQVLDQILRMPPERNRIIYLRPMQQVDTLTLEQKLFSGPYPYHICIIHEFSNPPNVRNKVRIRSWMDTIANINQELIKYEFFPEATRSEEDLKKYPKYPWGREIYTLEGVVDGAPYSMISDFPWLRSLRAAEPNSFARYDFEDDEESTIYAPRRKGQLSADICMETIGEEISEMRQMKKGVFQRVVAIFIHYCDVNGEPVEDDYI
inactive: erlotinib 0.102 | [1] 0.041 | [2] 0.013 | [3] -0.047 | [4] -0.041 | [5] 0.06 | [6] 0.077 | [7] -0.06 | [8] 0.021 | IRAK-1-4 Inhibitor I -0.052

FTSJ1 (UniProt Q9UET6)
Chain of UniProt Q9UET6 (Q9UET6 whole entry, looked up): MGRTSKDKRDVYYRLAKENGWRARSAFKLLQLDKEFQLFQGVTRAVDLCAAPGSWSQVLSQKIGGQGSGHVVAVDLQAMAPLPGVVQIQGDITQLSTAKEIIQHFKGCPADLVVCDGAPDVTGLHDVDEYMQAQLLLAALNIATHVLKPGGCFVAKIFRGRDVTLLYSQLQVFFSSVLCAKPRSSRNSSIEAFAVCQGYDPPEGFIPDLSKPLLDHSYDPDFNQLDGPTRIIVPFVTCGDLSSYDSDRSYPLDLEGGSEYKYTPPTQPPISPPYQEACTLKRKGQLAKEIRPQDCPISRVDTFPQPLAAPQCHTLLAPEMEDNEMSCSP
inactive: erlotinib -0.008 | [1] 0 | [2] 0.039 | [3] 0.005 | [4] -0.025 | [5] 0.07 | [6] 0.034 | [7] -0.007 | [8] 0.016 | IRAK-1-4 Inhibitor I 0.019

GAPDH (UniProt P04406)
inactive: erlotinib -0.007 | [1] -0.032 | [2] 0.031 | [3] 0.006 | [4] -0.006 | [5] -0.005 | [6] 0.028 | [7] 0.027 | [8] -0.034 | IRAK-1-4 Inhibitor I 0.003

ELF2 (UniProt Q15723)
Chain of UniProt Q15723 (Q15723 whole entry, looked up): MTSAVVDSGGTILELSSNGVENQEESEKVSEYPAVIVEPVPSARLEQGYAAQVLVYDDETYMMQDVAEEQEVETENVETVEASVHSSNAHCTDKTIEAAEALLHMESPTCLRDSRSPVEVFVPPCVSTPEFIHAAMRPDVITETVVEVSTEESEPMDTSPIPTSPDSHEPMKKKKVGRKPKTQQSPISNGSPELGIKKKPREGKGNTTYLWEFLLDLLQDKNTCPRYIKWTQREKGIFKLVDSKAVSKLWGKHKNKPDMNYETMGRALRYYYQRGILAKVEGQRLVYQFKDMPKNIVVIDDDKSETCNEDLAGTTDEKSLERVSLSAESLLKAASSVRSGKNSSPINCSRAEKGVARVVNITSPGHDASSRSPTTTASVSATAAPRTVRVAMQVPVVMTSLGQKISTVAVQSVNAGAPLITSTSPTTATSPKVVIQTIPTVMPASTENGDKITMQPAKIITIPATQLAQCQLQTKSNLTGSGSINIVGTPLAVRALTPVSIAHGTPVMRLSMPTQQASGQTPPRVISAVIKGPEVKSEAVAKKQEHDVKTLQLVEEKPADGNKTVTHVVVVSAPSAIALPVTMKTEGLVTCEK
inactive: erlotinib 0.023 | [1] -0.136 | [2] 0.059 | [3] -0.068 | [4] 0.07 | [5] -0.036 | [6] -0.056 | [7] 0.009 | [8] -0.022 | IRAK-1-4 Inhibitor I -0.01
